Measured values as given in PubChem BioAssay.
Values without a mark were called inactive. Activity calls are given as the source filed them.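 The calls were made as follows: active = growth inhibition above 50% at the single 2 µM test dose, taken to imply half-maximal potency below 2 µM; inactive = the rest.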

Assay: antimalarial activity against Dd2 strain (AID 2302);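 also: 0% = DMSO untreated growth and 100% = chloroquine plus artemisinin killed control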
Settings: P. falciparum Dd2 in RBCs, LDH growth readout, 72 h; at 2 µM; stronger effect = higher value

| Structure (SMILES) | growth inhibition |
| --- | --- |
| CC(C)NCC(O)COc1ccc(Cc2ccc(OCC(O)CNC(C)C)cc2)cc1 (stereo not given) | 18% |
| Cc1csc(NC(=O)c2cn(-c3ccccc3)nc2-c2cccs2)n1 | 12% |
| OC(CNCCCc1ccccc1)c1cc(OCc2ccccc2)cc(OCc2ccccc2)c1 (stereo not given) | 85% (active) |
| NC1CCN(Cc2ccc(-c3ccc(-c4nc5ccc(F)cc5[nH]4)s3)cc2)C1 (stereo not given) | 98% (active) |
| N=c1n(CCN2CCCCC2)c2ccccc2n1CC(=O)c1cccc([N+](=O)[O-])c1 | 0% |
| O=C(NC(=S)NCc1ccncc1)c1ccccc1 | -3% |
| CC(Cc1ccc(NC(=O)c2ccc(CC(C)NCc3ccc(Cl)c(Cl)c3)cc2)cc1)NCCc1cccc(Cl)c1 (stereo not given) | 33% |
| Cc1cc(CNC(c2ccccc2)C2CCC2)cc(C)c1O (stereo not given) | 48% |
| Cc1ccc(CNC(=O)c2cnc(N3CCN(c4ccncc4)CC3)c(Cl)c2)cc1 | 6% |
| O=C(/C=C/c1ccc(Cl)c(Cl)c1)N1CCC(CN2CCC(Cc3nc4ccccc4[nH]3)CC2)CC1 | 95% (active) |
| O=C(NCCSCc1c(F)cccc1Cl)c1cnc2c(c1)nc(-c1cnc(-c3ccccc3)[nH]1)n2CCc1cnc[nH]1 | 45% |
| COc1ccc(-c2cccc(NC(=O)c3ccc(Cl)cc3)c2)cc1CN(C)CCN(C)C | 61% (active) |
| CSc1cccc(NC(=O)Nc2ccc(I)c(OCCN(C)C)c2)c1 | 19% |
| COc1ccc2nccc([C@@H](O)CN3CCC(NC(=O)/C=C/c4cc(F)cc(Br)c4)CC3)c2c1 | 50% (active) |
| CC(C)C(C(=O)n1ncc2c3c(N)nc(N)nc3ccc21)C(C)C | 8% |
| CC(C)N1CCC(N(Cc2ccc(-c3ccc(C(F)(F)F)cc3)cc2)C(=O)Cn2c(SCc3cccc(F)c3F)nc(=O)c3ccccc32)CC1 | 75% (active) |
| Cc1cc(NN=Cc2ccccc2)c2cc(F)ccc2n1 | 94% (active) |
| Cc1cc(N[C@@H](Cc2ccccc2)C(=O)NCc2cccs2)nc(Nc2ccccc2)n1 | 36% |
| CCOc1cc2ncnc(Nc3ccc(OCc4ccccc4Br)c(OC)c3)c2cc1OCC | 82% (active) |
| O=C(Nc1cccc(-c2ccc(CN3CCCC3)cc2)c1)c1cccc(F)c1 | 17% |

| Structure (SMILES) | growth inhibition |
| --- | --- |
| COCCOc1ccc(Nc2nccc(-c3c(-c4cccc(NC(=O)c5c(F)cccc5F)c4)nn4ccccc34)n2)cc1F | 60% (active) |
| CC1(C)N=C(N)N=C(N)N1OCCCOc1cc(Cl)c(Cl)cc1Cl | 95% (active) |
| FC(F)(F)c1ccc2nc(-c3ccc(-c4cccc(CN5CCN(CCN6CCOCC6)CC5)c4)cc3)[nH]c2c1 | 77% (active) |
| Clc1ccc(Nc2nc3nonc3nc2Nc2ccc(Cl)c(Cl)c2)cc1 | 92% (active) |
| Nc1ccc(-c2ccc3ccnc(N)c3c2)cn1 | 100% (active) |
| COc1cccc(Nc2nc(C)cc(NC3CCCC3)n2)c1 | 79% (active) |
| CCOc1ccc(OCC(=O)Nc2nc(-c3ccc(OC)cc3)c(C)s2)cc1 | 98% (active) |
| O=C(Nc1ccc(Cl)cc1)c1cc(Cl)ccc1NC(=O)C1CCc2ccccc2O1 (stereo not given) | 63% (active) |
| Cc1cccc(-c2nc(Nc3ccncc3)c3cc(N(C)C)ccc3n2)n1 | 63% (active) |
| COc1ccc(NS(=O)(=O)c2cc(NC(=O)Cn3ccccc3=O)ccc2N2CCCCC2)cc1 | 83% (active) |
| COc1ccc2nccc([C@@H](O)CN3CCC(NCCOc4ccccc4[N+](=O)[O-])CC3)c2c1 | 98% (active) |
| Cc1noc(-c2ccc(O)cc2O)c1-c1ccc2c(c1)OCCCO2 | 99% (active) |
| N#Cc1cc(C(=O)c2cc(Cl)ccc2O)cn(-c2cc(Cl)cc(Cl)c2)c1=O | 32% |
| CC(C)c1ccc(C=CC(=O)N2CCC(CCN3CCC(c4c[nH]c5ccccc45)CC3)CC2)cc1 | 11% |
| CN1CCC(C(=O)Nc2ccc(-c3ccc(-c4nc5ccccc5[nH]4)cc3)cc2)CC1 | 94% (active) |
| CC[C@@H]([C@@H](Cc1cc2ccccc2s1)C(=O)N[C@@H](CCCCNC(=O)OCc1ccccc1)C(=O)Nc1ccccn1)N(O)C=O | 70% (active) |
| COc1ccc(Br)cc1/C=C/C(=O)Nc1ccc2c(c1)CCCN(C)C2 | 10% |
| COc1ccc(NC(=O)[C@H](CC(C)C)Nc2cc(C)nc(NCc3cccc(C)c3)n2)cc1 | 90% (active) |
| N#Cc1cc([N+](=O)[O-])ccc1-n1nc(-c2cccc(Cl)c2)n(CC2CCCO2)c1=S (stereo not given) | 89% (active) |
| O=C(NCCCCN1CCC(c2cccc3ccccc23)CC1)c1ccc(NC(=O)c2ccc(Cl)cc2)cc1 | 39% |
